Cycloheximide cs = Cycloheximide Counterscreen for Small Molecule Inhibitors of Shiga Toxin. cell reporter, cycloheximide protein synthesis inhibition counterscreen. max response, %. hit rate 12% among 300,000. AID 2314, 2010; in the data active = max response mostly above about 13%, no sharp cut-off; inactive = mostly below about 14%; also: read at 38.3 µM for the half of the compounds with a filed dose; 0% is about no effect
Shiga toxin inh = A qHTS for Small Molecule Inhibitors of Shiga Toxin | Vero cells, Shiga toxin protein synthesis inhibition reporter | inhibition, % at 38.7 µM | hit rate 9.2% among 290,000; in the data active = inhibition mostly above about 28%, no sharp cut-off; inactive = mostly below about 43%; also: 0% is about no effect
AmpC detergent = qHTS Inhibitors of AmpC Beta-Lactamase (assay with detergent); AmpC hydrolysis of nitrocefin, absorbance 480 nm, 0.01% Triton; AID 485294, 2010; Potency, µM (top dose mostly 114 µM), for inactives: top-dose activity change, negative = inhibition, usual class: inhibitors; P00811; hit rate 0.041% among 370,000;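 also: potency is read from the fitted curve at half-maximal effect; 0% = no-compound wells and -100% = no-enzyme wells; nearly all actives have a fitted effect of over 25% in size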
Target sequence (P00811 whole entry, looked up): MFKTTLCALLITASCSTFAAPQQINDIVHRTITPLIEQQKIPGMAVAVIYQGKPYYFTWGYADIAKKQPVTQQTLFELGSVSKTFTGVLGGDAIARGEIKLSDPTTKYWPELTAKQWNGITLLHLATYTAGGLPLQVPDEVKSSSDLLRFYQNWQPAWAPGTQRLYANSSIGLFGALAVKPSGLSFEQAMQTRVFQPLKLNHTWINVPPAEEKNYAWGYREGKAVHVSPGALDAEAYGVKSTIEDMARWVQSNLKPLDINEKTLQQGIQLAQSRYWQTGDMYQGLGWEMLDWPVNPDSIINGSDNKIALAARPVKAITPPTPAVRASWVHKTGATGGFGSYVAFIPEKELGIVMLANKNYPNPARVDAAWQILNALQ
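20 mM phosphate pH 7.0 + 0.01% (detergent screen) or 0.0001% Triton X-100; 5.3 nM AmpC reagent; cpd preinc 15 min RT; nitrocefin (800 uM stock) to start; A480 q20 s × 4 min; Activity was normalised to no-enzyme and no-compound control wells.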
AmpC no deterg = qHTS Inhibitors of AmpC Beta-Lactamase (assay without detergent). AmpC nitrocefin hydrolysis, absorbance 480 nm, 0.0001% Triton. Potency, µM (series often up to 57.1 µM), for the others: top-dose activity change, negative = inhibition, actives largely listed as inhibitors. hit rate 0.52% among 330,000. AID 485341, 2010;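 also: potency is read from the fitted curve at half-maximal effect; plate controls were no compound for no effect and no enzyme for full effect; nearly all actives have a fitted effect of over 20% in size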
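20 mM phosphate pH 7.0 + 0.01% (detergent screen) or 0.0001% Triton X-100; 5.3 nM AmpC reagent; cpd preinc 15 min RT; nitrocefin (800 uM stock) to start; A480 q20 s × 4 min; Activity was normalised to no-enzyme and no-compound control wells.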
NS1 inh = qHTS Assay for Inhibitors of Influenza NS1 Protein Function | Potency, µM (titrated, usually from 46.1 µM), for inactives: top-dose activity, positive = more growth | hit rate 0.4% among 270,000 | AID 2326, 2010; calls by dose curve; also: potency is read from the fitted curve at half-maximal effect; actives are rising curves; nearly all actives have a fitted effect of over 50% in size
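OD600 was taken as the measure of yeast growth restored by compound in an NS1-expressing S. cerevisiae strain. Cells had been washed out of glucose medium and diluted 1:100 into galactose -URA medium, pH 6.0.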
Starred values were filed as active, the others as inactive; i = inactive; ? = inconclusive; · = not tested or not shown; + = active, no number; [ ] = remark or other dose. Shown is part of a subset that was picked to be rich in hits. Unless noted, calls follow the shape of the dose curve; as a rule, active = well fitted curve in the direction sought with a large enough effect; inconclusive = small, poorly fitted or top-dose-only effect, or another doubt; inactive = no such curve, though single readings can be large; an effect the other way counts as inactive or inconclusive.

SMILES	Cycloheximide cs	Shiga toxin inh	AmpC detergent	AmpC no deterg	NS1 inh
N#CC(C#N)=c1ccc2c(c1)NC1(CCCCC1)N=2	37*	65*	3%	-14%	-89%
CN(C)CCCNc1ccc(-c2n[nH]c(=O)c3ccccc23)cc1[N+](=O)[O-]	2	·	-2%	1%	3%
O=C(Cn1ncc2c3ccccc3n(Cc3ccc(Cl)cc3)c2c1=O)NC1CCCCCC1	·	·	21%	·	·
O=C(Nc1ccc(NC(=O)c2ccco2)c(Cl)c1)c1ccc2c(c1)OCCO2	27*	64*	-1%	-30%	-45%
COc1ccc(-n2c3c(cc(-c4nc(-c5ccc(Cl)cc5)cs4)c2=O)C(=O)CC(C)(C)C3)cc1Cl	·	·	27%	·	·
C/C(=N\N1CCCCCC1)c1c(O)n(-c2ccc(C)cc2)c(=O)[nH]c1=O	43*	+	3%	-24%	-1%
CCCc1cc(C(=O)Nc2cc(Br)ccc2O)no1	22*	57*	?	-42%	-41%
O=C(Cc1ccccc1)Nc1ccc(C(=O)NCC2COc3ccccc3O2)cc1 (configuration not stated)	0	-7	-2%	-31%	-3%
NC(=S)N/N=C/c1coc2c(ccc3ccccc32)c1=O	24*	33	-1%	-31%	6%
Cc1cccc(CSc2nc(-c3cccc(C)c3)nc3c2Cc2c(CO)cnc(C)c2O3)c1	·	·	7%	·	·
CCOC(=O)C1(Cc2cccc(F)c2)CCN(C(=O)c2cscn2)CC1	8	-11	4%	21%	-1%
CCc1noc(C)c1C(=O)Nc1ncc(C)s1	19*	41*	-2%	-20%	-1%
Cc1ccc(Nc2nnc(SCn3nnc4ccccc4c3=O)s2)cc1	31*	116*	?	-28%	0%
COc1cc(C2c3c(oc4ccccc4c3=O)C(=O)N2Cc2ccc(C)cc2)ccc1O (configuration not stated)	·	·	-5%	·	·
CCCCCC[n+]1c(-c2ccc(Cl)cc2Cl)csc1Nc1ccccc1	-6	-3	6%	-40%	-1%
O=c1c(O)c(-c2ccccc2O)oc2cc(O)cc(O)c12	-4	-3	·	·	·
CCc1ccc(C(=O)Nc2cc(C)ccc2F)s1	70*	105*	1%	-25%	21%
O=C(CSc1nccn1Cc1ccccc1)Nc1nccs1	37*	+	4%	-23%	3%
Cc1ccc(S(=O)(=O)Nc2cccc(-c3cn4cccc(C)c4n3)c2)c(C)c1	·	·	11%	·	·
COc1ccc(C(C#N)=C2C=CC(=NO)C=C2)cc1	18*	-3	1%	-28%	-92%
COc1ccc(NC(=O)C/C(C)=N/NC(=O)c2cnccn2)c(OC)c1	37*	34	-1%	52%	16%
Cc1ccc2c(c1)N(C(=O)C1CCN(S(=O)(=O)c3c(C)noc3/C=C/c3ccccc3F)CC1)CCO2	·	·	-7%	·	·
CCCNC(=O)c1onc(CSc2ccc(Cl)cc2)c1C(=O)NC(C)C	·	·	-11%	0%	·
CC(C)(O)C(=O)N/N=C\c1ccc(OC/C=C/c2ccccc2)cc1	32*	45	?	17%	-19%
O=C(Nc1nc(-c2ccc(Cl)s2)cs1)c1ccco1	56*	81*	-15%	-28%[11.4 µM]	·
SMILES	Cycloheximide cs	Shiga toxin inh	AmpC detergent	AmpC no deterg	NS1 inh
NS(=O)(=O)c1ccc(N2N=C(c3ccccc3)CC2c2ccccc2)cc1 (configuration not stated)	-7	-11	-1%	?	21%
O=C(NCc1ccccc1)c1cc(-c2cccs2)on1	43*	77*	-1%	-13%	-23%
COc1cccc(NC(=S)NCCC(c2ccccc2)c2ccccc2)c1	11	-4	4%	-30%	11%
COc1ccc2nc(NC(=O)c3ccccc3F)sc2c1	27*	56*	-5%	-24%	-12%
CCOC(=O)C1(Cc2ccccc2Cl)CCN(S(=O)(=O)N(C)C)CC1	6	14	3%	129%	-8%
CC1CC1C(=O)N1CCN(S(=O)(=O)c2cc(C(F)(F)F)cc(C(F)(F)F)c2)CC1 (configuration not stated)	·	·	1%	1%	·
CCOC(=O)c1ccc(-c2ccc(/C=N/NC(=O)c3cncc(Br)c3)o2)cc1	13*	40*	-1%	-17%	-1%
COc1ccc(/C=N/Nc2cc(OC)ncn2)cc1	25*	97*	-1%	-16%	-8%
O=C(CSc1ncc(-c2ccccc2)n1C1CCCC1)N1CCc2ccccc21	9	18	?	13%	5%
COc1ccc(C(=O)NCC(=O)OCC(=O)Nc2sccc2C#N)cc1OC	22*	36*	-13%	-28%	·
Cc1cc(C)cc(N(CC(=O)NCc2ccco2)S(=O)(=O)c2ccccc2)c1	9	48*	-8%	0%	-12%
Nc1nnc(-c2ccccc2F)s1	21*	86*	-5%	25%	2%
O=C(Nc1cc(Cl)ccc1Cl)c1ccco1	0	·	-13%	-19%	-25%
COc1ccccc1NC(=O)COc1ccc(CO)cc1Cl	32*	57*	-11%	4%	-54%
O=C(CSCc1ccc(F)cc1)N1CCOCC1	58*	82*	3%	2%	7%
CCOc1ccc(CCNC(=O)c2cc3cc4cc(OC)ccc4nc3s2)cc1OCC	·	·	1%	·	·
COc1ccc(C2OC(=O)CC2C(=O)NCc2ccc(F)cc2)cc1OC (configuration not stated)	7	17	-10%	22%	·
O=C(NC1CCCCC1)C(=S)NC1CCCCC1	1	-1	0%	1%	2%
Cc1cccc(/C=N/NC(=O)c2cc(Br)ccc2O)n1	32*	48*	-8%	-45%	-61%
O=C(O)COn1c(-c2ccccc2)nc2ccc(Cl)cc21	22*	40	-2%	-28%	0%
Cc1ccc(C(=O)CCNc2ccc(Br)cc2)o1	27*	62*	-7%	·	-7%
CN(C)C(Cc1ccccc1)C(=O)c1c[nH]c2ccccc12 (configuration not stated)	28*	63	-10%	-17%	4%
CCOC(=O)C1CCN(C(=O)/C=C/c2ccccc2)CC1	33	73*	?	10%	·
CSc1ncc(Cl)c(C(=O)Nc2ccc(S(=O)(=O)Nc3nccc(C)n3)cc2)n1	31*	70*	8%	-17%	2%
CC1CCN(C(=O)CSCc2ccc(Cl)cc2)CC1	35*	31	-5%	6%	-8%
COC(=O)c1sc(NC(=S)NC(=O)c2ccccc2F)nc1C	51*	160*	8%	-13%	·
CCc1ccc(Nc2n[n+](-c3ccccc3)c(-c3c(Cl)cccc3Cl)s2)cc1	0	-1	-14%	58%	-92%
COc1ccc(C(=O)Nc2nc3ccccc3c(=O)[nH]2)cc1	44*	82*	-11%	-21%	-54%
Cc1ccccc1NC(=O)c1nc(S(C)(=O)=O)ncc1Cl	42*	48*	-9%	-9%	-54%
CN(Cc1ccccn1)C(=O)C1CCC(=O)N(CCc2ccc(Cl)cc2)C1 (configuration not stated)	1	-4	7%	5%	-7%
